From PubChem BioAssay (EPA / NIEHS) come the findings set out here.

Several values for one entry are separate records, joined by “and”; a condition that tells them apart may be missing. Identical values can stand only once. Records with an inconclusive call do not appear. Activity calls are given as the source filed them. The calls were made as follows, unless noted: active = hit-call score of the fitted dose curve at least 0.9, where 1 is the maximum; inactive = score below 0.9.

Assay [1] in a line: CCTE_Mundy_HCI_Cortical_NOG_NeuronCount: CCTE's Neurite Outgrowth Assay in rat cortical cells for Neuron Count, Mundy Lab (AID 2284236; active = hit-call score of the fitted dose curve at least 0.9, where 1 is the maximum;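 also: neurons counted by imaging betaIII-tubulin and Hoechst stained cortical cells; cells exposed to compound for about 48 hours before fixation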). The method in brief: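 Read-out: neuron number by high-content imaging of betaIII-tubulin (Alexa Fluor-488) and Hoechst-labelled rat primary cortical cells.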
Assay [2] is described as follows: CCTE_Mundy_HCI_Cortical_NOG_BPCount: CCTE's Neurite Outgrowth Assay in rat cortical cells for Branch Point Count, Mundy Lab (AID 2284237).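 As to AC50: branch points counted about two days after chemical exposure.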 In outline: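 Measured 50.33 h after dosing, this morphology endpoint uses rat primary cortical cultures labelled for betaIII-tubulin. Branch points are quantified by high-content imaging, with DMSO as negative control and baseline.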

Assay [3] can be described thus: CCTE_Mundy_HCI_hNP1_Casp3_7: CCTE's Caspase-Glo 3/7 Assay in human neuroprogenitor cells for Apoptosis, Mundy Lab (AID 2284240). In outline: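 Neuroepithelial-lineage stem cells from WA09 embryonic cells were treated with chemicals after 40–44 h of culture. Twenty-four hours later, caspase-3/7 activation was detected luminescently after a 30 min room-temperature reagent step, with DMSO as baseline.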

The nature of assay [4]: CCTE_Mundy_HCI_hNP1_CellTiter: CCTE's Cell Titer-Glo 2 Assay in human neuroprogenitor cells for Viability, Mundy Lab (AID 2284241; active = hit-call score of the fitted dose curve at least 0.9, where 1 is the maximum;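 as to AC50: a hit is a drop in ATP luminescence versus DMSO meaning reduced viability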). In outline:
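Measures ATP content in human neural progenitors derived from WA09 embryonic cells. Read-out at 26.5 hours after dosing, with DMSO serving as the negative control and baseline.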
Background: Cellular ATP, detected with luciferase, serves as a proxy for viable cell number.

A short description of assay [5]: CCTE_Mundy_HCI_Cortical_Synap_Neur_Matur_NeuronCount: CCTE's Synaptogenesis and Neurite Maturation Assay in rat cortical cells for Neuron Count, Mundy Lab (AID 2284242; active = hit-call score of the fitted dose curve at least 0.9, where 1 is the maximum;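 as to AC50: neuron number from Hoechst nuclei and MAP2 staining by high-content imaging; hits reduce neuron count versus DMSO baseline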). In outline: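 Cortical cells from rat are plated, treated with AraC at DIV 5, and exposed to test chemicals with a media change at DIV 7. At DIV 12 they are fixed and immunostained (MAP2, synaptophysin), and imaged neuron counts are compared against DMSO controls.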

A short description of assay [6]: TAMU_HCS_1.5hr_SingleDonor1434_Cytotoxicity: Cytotoxicity Assessment using High-content Screening (HCS) Fluorescent Imaging for the Texas A&M University (TAMU) 1.5-hr Human Induced Pluripotent Stem Cell (iPSC)-derived Cardiotoxicity Assay (AID 2284234; active = hit-call score of the fitted dose curve at least 0.9, where 1 is the maximum). In outline: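 Nuclear counts from Hoechst 33342 imaging define cytotoxicity here, with EC10 (10% cell-count loss relative to DMSO) as point of departure. iPSC cardiomyocytes received 0.2-100 uM test chemical in 0.5% DMSO for 1.5 h at 37 C.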

Assay [7] can be described thus: TAMU_PeakParms_SingleDonor1434_QT: Texas A&M University (TAMU) 1.5-hr Human Induced Pluripotent Stem Cell (iPSC)-derived Cardiomyocytes Calcium (Ca+2) Flux Assay for Cardiotoxicity: QT (decay-rise ratio) (AID 2284235; active = hit-call score of the fitted dose curve at least 0.9, where 1 is the maximum). In outline: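 Decay/rise ratio of calcium-flux fluorescence scored after 90 min exposure (37C) of donor 1434 iPSC cardiomyocytes to 0.2–100 uM (0.5% DMSO). Beat-cessation and severe-notch points removed; POD is EC05, a 5% rise over DMSO.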

Read-out in assay [8]: Collagen I, COL1A1 (gene 1277)
In words: BSK_MyoF_CollagenI: BioMAP Diversity Plus: MyoF Assay for Collagen I Biomarker Activity (AID 2284238). The note with it: primary human lung fibroblasts. The method in brief:
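ELISA readout of Collagen I after 24 h chemical treatment of primary human lung fibroblast cultures; gain of signal scored relative to DMSO vehicle baseline.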

Read-out in assay [9]: Collagen III, COL3A1 (gene 1281)
Briefly: BSK_MyoF_CollagenIII: BioMAP Diversity Plus: MyoF Assay for Collagen III Biomarker Activity (AID 2284239). The note with it: primary human lung fibroblasts. The method in brief: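 Lung fibroblast culture; 24 h compound exposure; collagen III by ELISA; gain-of-signal fit vs DMSO baseline.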

Read-out in assay [10]: Interleukin 17F (IL17F), IL17F (gene 112744)
In words: BSK_BT_xIL17F: BioMAP Diversity Plus: BT Assay for Interleukin 17F (IL17F) Biomarker Activity (AID 2284243). The note with it: primary human B cells with PBMC. The method in brief: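 Secreted IL-17F, read on LumineX xMAP beads, was taken as the endpoint. Cultures combined human B cells and peripheral blood mononuclear cells, sampled 24 hours after dosing, with DMSO serving as negative control.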

As to `C[C@]12C=CC(=O)C=C1CC[C@H]1[C@@H]3C[C@@H](O)[C@](O)(C(=O)CO)[C@@]3(C)C[C@H](O)[C@@]12F`, the AC50 (commonly the concentration giving half of the maximal activity seen) in assay [1] is 23.6 µM (active); in assay [2] it was 20.1 µM (active); in [3], 23 µM (active); in [4] it was 25.6 µM (active); in assay [5], 3.75 µM (active).

For `Nc1ccn([C@@H]2O[C@H](CO)[C@@H](O)[C@@H]2O)c(=O)n1`, the AC50 in assay [1] was 1.58 µM (active) and 2.33 µM (active); in [2], 11.9 µM (active) and 3 µM (active); in [3] it was 29 nM (active) and 290 nM (active); in assay [5], 4.39 µM (active) and 3.57 µM (active). In assay [4], the call was inactive.

Take `OC(Cn1cncn1)(Cn1cncn1)c1ccc(F)cc1F`: the compound was classed as inactive in assay [2], in assay [3] and in assay [4].

For `CCN(CC)C(=S)SSC(=S)N(CC)CC`, the AC50 in assay [6] was 50 µM (active).

Turning to `c1ccc2c(c1)-c1cccc3c1c-2cc1ccccc13`, the outcome in [6] and in assay [7] was inactive.

Take `Cc1cccc(O)c1C`: the result in [8], in assay [9] and in [10] was inactive.

In the case of `OCc1c[nH]c2ccccc12`, the outcome in assay [8], in [9] and in assay [10] was inactive.

Regarding `Cn1cc[nH]c1=S`, the compound was classed as inactive in [1], in assay [2], in assay [3] and in assay [4].

Consider `NNC(=O)c1ccncc1`, for which the compound was called inactive in assay [2], in [3], in assay [4] and in assay [5].

As to `OC(O)(C(F)C(O)(O)C(F)(F)F)C(F)(F)F`, the result in assay [8], in [9] and in [4] was inactive. For the same compound, the AC50 is 13.4 µM (active) in assay [3]; 46.7 µM (active) and 30 µM (active) in assay [10].

On to `OCCC(F)(F)C(F)(F)C(F)(F)C(F)(F)F`, for which the result in [8], in [9] and in assay [10] was inactive.

As for `O=S(=O)(O)CCC(F)(F)C(F)(F)C(F)(F)C(F)(F)C(F)(F)C(F)(F)F`, the outcome in [8], in assay [9] and in assay [10] was inactive.
